# TWEAK Fn14 block – blocks TWEAK-Fn14 interaction in a reporter cell assay | TWEAK-stimulated Fn14 reporter cells, luciferase luminescence, 8 h | inhibition, % at 10 µM | hit rate 2% among 360,000 | AID 1159606; in the data active means inhibition above about 50%
# LGR2 inh – Drosophila LGR2 receptor signaling inhibition; HEK293 LGR2, CRE-luciferase, bursicon-stimulated, 4 h; inhibition, % at 9.99 µM; hit rate 0.35% among 380,000;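 active means drop in luminescence signal, shown as inhibition above about 50% in the replicate tests, limit read from the data, passing the limit was not always enough; inconclusive means probably only some replicates passing the limit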;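 further: agonist challenge used bursicon conditioned medium at about half maximal strength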
# PAX8 reporter – lowers PAX8-driven luciferase in RMG-I cells; inhibition, % at 12.6 µM; hit rate 1.2% among 360,000; RMG-I TPO-luciferase reporter, SteadyGlo, 24 h;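 active means mean replicate inhibition at least 60% with every replicate also reaching 60%; inconclusive means only one of the two criteria is met; inactive means mean below 60% and not all replicates reaching 60%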;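 further: luciferase light reporting Pax8 driven TPO promoter activity; plate controls were median of neutral control wells for no effect and mitoxantrone controls for full effect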
# EWS-Fli inh – EWS/Fli transcriptional activity inhibition | A673 NR0B1-luciferase reporter, viability-normalised | inhibition, % at 12.6 µM | hit rate 0.67% among 350,000 | AID 651661;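 active means mean inhibition of at least 50% after viability correction, with every replicate also passing that limit; inconclusive means mean reaches 50% but only one of two replicates passes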;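 further: firefly luciferase signal divided by Alamar Blue viability fluorescence both relative to DMSO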
# TROY NFkB inh – blocks TROY-dependent signaling in reporter cells; Q293 LMP1-TROYcd NF-kB luciferase reporter, 4 h; hit rate 0.98% among 360,000; inhibition, % at 10 µM;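 active means compounds whose plate-normalised and pattern-corrected inhibition of the luciferase reporter signal at the single screening dose is 50% or more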
# LMP1 NFkB inh – Epstein-Barr LMP1 NF-kappaB reporter inhibition; LMP1-induced NF-kappaB luciferase reporter cells, luminescence; inhibition, % at 12.5 µM; hit rate 0.69% among 350,000; in the data active means inhibition above about 41%; inconclusive means no clear call, values can overlap the other calls;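 further: 0% = neutral control wells and 100% = reference inhibitor control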
# * hit, by the source's call; i = inactive; u = inconclusive; x = no result given. Rows were chosen to be rich in hits. Some 3.2% of all compounds tested hit in one or more screens of this group.
SMILES,TWEAK Fn14 block,LGR2 inh,PAX8 reporter,EWS-Fli inh,TROY NFkB inh,LMP1 NFkB inh
Nc1cccc(-c2nc3ccccc3s2)c1,33.7,x,-47.8,x,21.6,-16.4
[O-][n+]1onc2c1CCc1c-2nn(-c2ccccc2Cl)[n+]1[O-],24.8,20.8,x,7.4,5.0,0.0
O=C(C[C@@H]1CC[C@@H]2[C@H](COC[C@H](O)CN2S(=O)(=O)c2cccc(Cl)c2)O1)Nc1ccc(-c2ccccc2)cc1,x,-3.5,93.7*,-2.5,x,x
COc1ccc(C(=O)N2CCNC(=O)C2CC(=O)Nc2ccc(C)cc2)cc1 (stereo not given),54.7*,14.8,-3.0,-3.9,-5.5,-3.2
CCCC(=O)Nc1ccc2c(c1)C(=O)N(C)C[C@@H](OC)[C@H](C)CN(CCC(F)(F)F)[C@@H](C)CO2,x,0.3,-8.3,-7.9,x,x
COc1ccc(CNc2ccc(Br)cc2)cc1,-30.9,-43.3,-44.1,-99.8,-61.0,-11.3
CO[C@H]1CN(C)C(=O)c2ccc(NC(C)=O)cc2OC[C@H](C)N(C(=O)c2ccccc2)C[C@@H]1C,x,-4.5,-7.1,0.6,x,x
COc1ccc(C(=O)Nc2nnc(SCC(=O)Nc3ccc(NC(C)=O)cc3)s2)c(OC)c1,10.8,11.5,0.8,-82.5,25.1,-20.5
COCC(=O)Nc1ccc2c(c1)[C@H]1C[C@H](CC(=O)NCc3ccccc3OC)O[C@@H](CO)[C@H]1O2,x,1.2,x,-1.2,x,x
CCCCN(CCCC)S(=O)(=O)c1ccc(NC(=O)Cc2cccs2)cc1,5.8,x,x,27.0,50.9*,-10.0
O=C(CSc1nc2nc(-c3cccs3)cc(C(F)(F)F)c2c(=O)[nH]1)Nc1c(F)c(F)c(F)c(F)c1F,65.5*,-8.3,21.3,12.4,57.4*,11.1
O=c1c(O)cccc2cc(O)c(O)c(O)c12,78.0*,11.6,41.1,-1.9,12.6,-9.1
Oc1ccc(CN2CCCCC2)c2cccnc12,0.8,11.8,x,44.9,-16.0,-1.6
CC(C)NC(=O)N(C)C[C@@H]1Oc2cc(-c3ccncc3)ccc2S(=O)(=O)N([C@H](C)CO)C[C@@H]1C,x,-5.6,x,-0.8,x,x
COc1ccc2nc(SCC(=O)NC3CCCC3)c(C)cc2c1,11.3,2.9,13.8,55.1*,1.8,11.8
C[C@@H]1CN([C@@H](C)CO)C(=O)c2cc(NS(=O)(=O)c3cn(C)cn3)ccc2O[C@@H](C)CCCCO[C@@H]1CN(C)Cc1ccc(C(F)(F)F)cc1,x,-4.3,x,-7.0,x,x
Cc1ccc(CNc2ccc(N3CCOCC3)cc2)s1,8.8,x,x,x,50.4*,-27.5
Cc1ccc(-c2csc(=Nc3cccnc3)n2CCCn2ccnc2)cc1C,84.4*,x,-7.1,-3.9,50.6*,46.8*
COc1ccc(/C=N/NC(=O)c2[nH]nc3c2CCc2ccccc2-3)cc1OC,20.5,-4.6,41.8,53.4*,5.0,13.2
CC(=NNC(=S)Nc1ccc(C)cc1)c1ccccn1,-42.7,-32.1,37.1,-18.0,-34.1,62.0*
COC(=O)c1ccc(-c2nc3cc(Cl)c(N)cc3s2)cc1,86.6*,x,x,x,71.1*,8.9
O=C(c1ccccc1)c1ccc2ccccc2c1,-19.7,-77.5,-119.7,-107.1,-62.1,-13.9
CNC(=O)C[C@@H]1CC[C@@H]2[C@@H](COc3ccc(NS(=O)(=O)c4ccc(F)cc4)cc3C(=O)N2C)O1,x,5.2,-25.9,-5.3,x,x
CCCNC(=O)COC(=O)/C=C/c1ccco1,-1.4,2.7,87.7*,-1.3,4.1,-2.4
O=C(CNC(=S)N(Cc1ccc(F)cc1)C1CCCCC1)NCC1CCCO1 (stereo not given),10.4,6.9,3.4,-1.2,-4.2,1.6
SMILES,TWEAK Fn14 block,LGR2 inh,PAX8 reporter,EWS-Fli inh,TROY NFkB inh,LMP1 NFkB inh
CCOc1ccc(N=C(C)C2=C(O)c3ccccc3C2=O)cc1,8.0,x,-170.0,-36.1,-8.7,-14.3
O=C(C[C@H]1C[C@H]2c3cc(NS(=O)(=O)c4ccc(F)cc4)ccc3O[C@H]2[C@H](CO)O1)NCc1ccccc1,x,-5.1,29.9,-3.3,x,x
CCCCNS(=O)(=O)c1ccc(NC(=O)C(Sc2ccccc2)c2ccccc2)cc1 (stereo not given),62.7*,13.4,72.3*,x,42.8,-1.3
C=CC[C@H](CC(=O)N(CCO)Cc1ccccc1)C(=O)N[C@H](COC(=O)[C@@H](CC=C)Cc1ccc(F)cc1)Cc1ccccc1,32.2,31.2,80.0*,0.1,32.4,-2.0
CSc1nc2cc3c(cc2n1C(=O)c1ccc(C)cc1)OCCO3,-14.0,x,x,x,-13.7,44.4*
COc1ccc(C(C(=O)NCC2CCCO2)N(Cc2ccco2)C(=O)c2snc(C(N)=O)c2N)cc1OC (stereo not given),51.7*,19.1,3.4,2.6,-13.4,-1.7
Cc1ccc(C(=O)NN=CC(=O)c2ccccc2)c(C)c1,64.6*,70.0*,-182.9,-7.7,51.8*,-34.8
C[C@@H]1CN([C@H](C)CO)C(=O)c2cc(NC(=O)Nc3ccc4c(c3)OCO4)ccc2O[C@@H](C)CCCCO[C@@H]1CN(C)C(=O)CCC(F)(F)F,x,-7.4,-30.4,-21.7,x,x
CCNC(=O)[C@@H]1[C@@H](CO)[C@@H]2Cn3c(ccc(C4=CCCCC4)c3=O)[C@H]1N2CCC(F)(F)F,x,-1.2,x,0.5,x,x
O=S(=O)(c1ccc(Cl)c(Cl)c1)c1snnc1-c1ccccc1,77.8*,x,x,x,51.8*,21.4
CCC(C)C(Nc1ncnc2scc(-c3ccccc3)c12)C(=O)O (stereo not given),-15.9,-11.7,4.1,i,15.7,-4.8
Nc1ccc2nc(-c3cccc(-c4nc5ccc(N)cc5[nH]4)c3)[nH]c2c1,-1.3,1.5,-4.0,0.2,2.3,-1.8
C/C(=N\NC(=O)C(c1ccccc1)c1ccccc1)c1ccc(O)cc1,4.3,-3.6,1.8,6.7,-19.2,10.8
C[C@H](CO)N1C[C@H](C)[C@H](CN(C)S(=O)(=O)c2ccc3ccccc3c2)OCc2cn(nn2)CCCC1=O,x,-3.4,12.4,-5.7,x,x
CCCCCN=C(N)N/N=C/c1c[nH]c2ccc(OC)cc12,-14.8,x,106.5*,57.3*,11.9,-2.2

# Compound activity deposited in PubChem by several laboratories.
